These results are taken from ChEMBL document CHEMBL2218924, “A broad activity screen in support of a chemogenomic map for kinase signalling research and drug discovery” (Biochem J, 2013).

Structures are written as SMILES.

For the assay, the target named is Mitogen-activated protein kinase kinase kinase 9 (Homo sapiens) (UniProt P80192). The following applies: at 1 µM.
Chain of Mitogen-activated protein kinase kinase kinase 9 (Homo sapiens) (P80192 whole entry, looked up): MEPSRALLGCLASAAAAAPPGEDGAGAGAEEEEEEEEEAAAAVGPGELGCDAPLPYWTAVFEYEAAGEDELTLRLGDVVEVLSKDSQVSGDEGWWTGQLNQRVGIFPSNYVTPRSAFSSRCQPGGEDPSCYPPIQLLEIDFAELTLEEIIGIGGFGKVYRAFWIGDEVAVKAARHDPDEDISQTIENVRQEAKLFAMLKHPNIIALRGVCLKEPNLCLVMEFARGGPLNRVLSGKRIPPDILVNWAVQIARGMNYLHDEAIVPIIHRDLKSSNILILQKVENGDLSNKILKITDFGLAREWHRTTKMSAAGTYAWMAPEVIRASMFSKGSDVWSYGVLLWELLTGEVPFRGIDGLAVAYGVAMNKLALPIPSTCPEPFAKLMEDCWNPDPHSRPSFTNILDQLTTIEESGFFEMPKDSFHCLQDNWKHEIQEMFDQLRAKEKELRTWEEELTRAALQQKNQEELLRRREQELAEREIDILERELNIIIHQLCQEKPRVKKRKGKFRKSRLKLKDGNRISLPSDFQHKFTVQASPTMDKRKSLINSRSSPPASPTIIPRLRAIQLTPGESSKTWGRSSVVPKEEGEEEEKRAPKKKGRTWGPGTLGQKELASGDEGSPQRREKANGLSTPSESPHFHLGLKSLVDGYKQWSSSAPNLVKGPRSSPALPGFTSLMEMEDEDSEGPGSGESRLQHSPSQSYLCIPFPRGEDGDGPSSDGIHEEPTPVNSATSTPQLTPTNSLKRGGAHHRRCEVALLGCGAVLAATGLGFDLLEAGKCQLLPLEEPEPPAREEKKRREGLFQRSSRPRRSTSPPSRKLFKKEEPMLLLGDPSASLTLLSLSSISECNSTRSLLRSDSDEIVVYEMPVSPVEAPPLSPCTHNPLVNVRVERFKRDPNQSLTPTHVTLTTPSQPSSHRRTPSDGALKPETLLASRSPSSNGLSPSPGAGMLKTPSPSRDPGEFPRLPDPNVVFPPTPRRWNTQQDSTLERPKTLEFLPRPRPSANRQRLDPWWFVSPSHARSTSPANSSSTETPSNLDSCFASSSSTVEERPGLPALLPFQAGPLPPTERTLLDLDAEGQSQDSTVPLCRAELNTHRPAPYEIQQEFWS
Take `Cn1c2ccccc2c2c3c(c4c5ccccc5n(CCC#N)c4c21)CNC3=O`: the residual activity stood at 2%. The value for `Nc1ncnc2c1cnn2-c1ccccc1` was 83%; that for `O=C1Cc2c([nH]c3ccc([N+](=O)[O-])cc23)-c2ccccc2N1` was 7%; that for `O=c1cc(N2CCOCC2)oc2c1ccc1ccccc12` was 96%. The value for `c1ccc(-c2cnc(Nc3ccc(OCCN4CCCC4)cc3)s2)cc1` was 74%; that for `O=C(NC(NC(=S)Nc1ccc(F)c([N+](=O)[O-])c1)C(Cl)(Cl)Cl)C(c1ccccc1)c1ccccc1` (stereo not given) was 102%.

Regarding `O=C1NC(=O)C(c2cn(CCCO)c3ncccc23)=C1c1cnccn1`, the residual activity is 75%.

In the case of `O=C(Nc1nc2ccccc2n1CCN1CCOCC1)c1cccc([N+](=O)[O-])c1`, the residual activity is 77%.

On to `NCCNc1ncc(C(N)=O)c(Nc2cccc(C(F)(F)F)c2)n1`, for which the residual activity was 30%. On to `O=C(O)/C=C/c1cc(Br)c(Br)c(Br)c1Br`, for which the residual activity came out at 93%.

With `CC(C)(C)n1nc(Cc2cccc3ccccc23)c2c(N)ncnc21`, the residual activity came to 68%. Consider `O=C(CCCc1ccc(-c2ccccc2F)cc1)Nc1ccc(O)cc1`, for which the residual activity came to 91%.

With `CSc1nc(-c2ccc(F)cc2)c(-c2ccnc(NC(C)c3ccccc3)c2)[nH]1` (stereo not given), the residual activity was 99%. The result for `CCN(CC)CCNC(=O)c1c(C)[nH]c(/C=C2\C(=O)Nc3ccc(Cl)cc32)c1C` reads 24%.

Consider `O=C1Nc2ccc(Cl)cc2/C1=C/c1cc(Cl)c(O)c(Cl)c1`, for which the residual activity worked out at 56%. For the molecule `COc1cc2nccc(Oc3ccc(NC(=S)NC(=O)c4ccccc4C)cc3)c2cc1OC`, the residual activity amounted to 63%. The result for `N#C/C(=C1/Nc2ccccc2S1)c1ccnc(NCCc2cccnc2)n1` reads 48%; that for `CC(C)(C)c1nc2c3ccc(F)cc3c3c(=O)[nH]ccc3c2[nH]1`, 9%; that for `O=C1Cc2c([nH]c3ccc(Br)cc23)-c2ccccc2N1`, 22%.

In the case of `N#Cc1c(NC(=O)c2cccc3ccccc23)sc2c1CCCC2`, the residual activity is 96%. The value for `O=c1cc(N2CCNCC2)oc2c(-c3ccccc3)cccc12` was 88%. The value for `O=C1NC(=O)c2c1c1c3ccccc3[nH]c1n1cncc21` was 33%; that for `Nc1n[nH]c2nc3ccccc3nc12` was 82%; that for `NC(=O)c1ccc(-c2nc(-c3ccc4c(c3)OCCO4)c(-c3ccccn3)[nH]2)cc1` was 94%. The result for `NC(=O)Nc1sc(-c2ccc(F)cc2)cc1C(N)=O` reads 9%.
